Bioassay records from PubChem.
Hits are enriched below; roughly 12% of the tested compounds scored in any of these assays.
G9a inh: blocks human histone lysine methyltransferase G9a; Q96KQ7; G9a H3K9 monomethylation, AlphaScreen, 2 h; Potency, µM (top dose mostly 102 µM), for inactives: top-dose activity, negative = inhibition, most hits filed as inhibitors; 8.8% of 350,000 active; AID 504332; also: potency is read from the fitted curve at half-maximal effect; % is scaled to controls: 0 for no effect and ±100 for the full control effect; nearly all actives have a fitted effect of over 75% in size
Target sequence (Q96KQ7 913-1193 limits assumed): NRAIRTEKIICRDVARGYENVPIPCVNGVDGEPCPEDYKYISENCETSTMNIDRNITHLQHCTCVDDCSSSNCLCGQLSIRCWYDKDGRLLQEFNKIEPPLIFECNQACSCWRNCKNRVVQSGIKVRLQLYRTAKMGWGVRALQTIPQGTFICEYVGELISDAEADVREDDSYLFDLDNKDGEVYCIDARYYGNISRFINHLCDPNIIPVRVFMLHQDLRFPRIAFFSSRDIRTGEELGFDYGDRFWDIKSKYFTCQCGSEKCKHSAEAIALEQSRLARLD
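Signal arises when biotinylated H3K9 peptide, once monomethylated, bridges streptavidin donor and antibody-captured acceptor beads. Enzyme at 20 nM was preincubated 15 min with test compounds; peptide 500 nM and SAM 20 uM then reacted for 2 h.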
HP1b chromo inh: blocks HP1-beta chromodomain binding to methylated histone tails; P83916; AlphaScreen HP1-beta / biotin-H3K9me3 peptide binding; Potency, µM (doses to about 114 µM), for inactives: at the top dose activity change, negative = inhibition, usual class: inhibitors; 0.56% of 390,000 active; AID 540317; also: potency is read from the fitted curve at half-maximal effect; nearly all actives have a fitted effect of over 70% in size
Target sequence (P83916 whole entry, looked up): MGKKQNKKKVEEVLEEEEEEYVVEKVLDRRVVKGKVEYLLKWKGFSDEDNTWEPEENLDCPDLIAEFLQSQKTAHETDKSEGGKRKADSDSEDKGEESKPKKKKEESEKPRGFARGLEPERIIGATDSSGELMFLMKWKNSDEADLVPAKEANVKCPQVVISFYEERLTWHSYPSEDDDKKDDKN
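Compound inhibition of the preformed complex between 50 nM HP1-beta and 50 nM biotinylated H3K9me3 peptide was read by AlphaScreen. Buffer was PBS pH 7.4 with 0.01% Tween-20. Incubations ran 30 min at room temperature, with 10 ug/mL donor/acceptor beads.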
BAZ2B block: blocks human BAZ2B | Q9UIF8 | 4.4% of 360,000 active | AlphaScreen BAZ2B-H3K14Ac peptide displacement | AID 504333 | Potency, µM (top dose mostly 114 µM), for inactives: top-dose activity change, negative = inhibition, usual class: inhibitors; also: potency is read from the fitted curve at half-maximal effect; % is scaled to controls: 0 for no effect and ±100 for the full control effect; nearly all actives have a fitted effect of over 60% in size
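BAZ2B 50 nM plus b-H3(5-23)K14Ac 50 nM, PBS pH 7.4/0.01% Tween-20, 30 min RT; compound added (max 110 uM), 30 min RT; streptavidin donor/Ni-chelate acceptor beads 10 ug/mL final, 20 min dark; AlphaScreen read.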
PLK1 PBD inh: inhibitors of human PLK1 polo-box domain binding. P53350. Plk1 PBD binding of FITC phosphopeptide, fluorescence polarization. Potency, µM, for the others: max response, negative = inhibition, actives largely listed as inhibitors. 2.8% of 360,000 active. AID 720504; also: potency is read from the fitted curve at half-maximal effect; series mostly up to about 57 µM; % is scaled to controls: 0 for no effect and ±100 for the full control effect; nearly all actives have a fitted effect of over 65% in size
JMJD2A Tudor inh: inhibitors of human JMJD2A Tudor domain; AlphaScreen JMJD2A-Tudor / H3K4me3 peptide binding; O75164; Potency, µM (highest dose often 114 µM), for the others: top-dose activity change, negative = inhibition, hits mostly inhibitors; 4.4% of 390,000 active; also: potency is read from the fitted curve at half-maximal effect; % is scaled to controls: 0 for no effect and ±100 for the full control effect; nearly all actives have a fitted effect of over 50% in size
PI5P4Ka inh: blocks human PI5P4K alpha kinase activity. P48426. PI5P4Kalpha enzyme, ADP-Glo luminescence, 60 min; hits give low values. max response, %. 1.2% of 330,000 active; active = max response of -50% or lower; inconclusive = between -30% and -50%; inactive = -30% or higher; also: value at the top dose of about 77 µM; % is scaled to controls: 0 for no effect and ±100 for the full control effect
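ADP-Glo luminescence end-point read after a 60 min room-temperature kinase reaction of PI5P4Kalpha plus substrate, initiated with ATP at 5 microM final. Buffer: 0.038 M HEPES pH 7.4, EGTA, 0.1% CHAPS, 5% DMSO.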
An asterisk follows results filed as active; ? = inconclusive; . = no result given; ! = not active in a repeat; [ ] = another dose, or the depositor's remark. Unless noted, calls follow the shape of the dose curve; as a rule, active = well fitted curve in the direction sought with a large enough effect; inconclusive = small, poorly fitted or top-dose-only effect, or another doubt; inactive = no such curve, though single readings can be large; an effect the other way counts as inactive or inconclusive.

SMILES	G9a inh	HP1b chromo inh	BAZ2B block	PLK1 PBD inh	JMJD2A Tudor inh	PI5P4Ka inh
COc1ccccc1OCC(=O)N1CCCCCC1	.	.	.	3.0%	.	-3.5
CCOC(=O)C1C(=O)NC(SC)=C(C#N)C1c1ccccc1F (stereo not drawn)	15.1%	5.0%	2.7%	-16.4%	-17.2%	.
COc1ccc2nc3ccccc3nc2c1NC(=O)c1ccccc1Cl	-31.1%	10.0%	-1.7%	37.7µM*	-2.4%	-4.6
COCCCn1c(=O)/c(=C\c2ccccc2OC(C)C)s/c1=C(/C#N)C(=O)Nc1ccc(C(=O)O)cc1	44.7µM*	-15.2%	50.1µM*	?	?	6.4
Cc1nc2ccccc2c(=O)n1/N=C1\C(=O)N(C)c2ccccc21	-1.5%	.	-23.1%	.	.	.
COc1ccccc1N1CCN(C(=O)c2noc(C)c2[N+](=O)[O-])CC1	56.2µM*	17.2%	-33.7%	-18.0%	-20.7%	3.2
CC(C)NS(=O)(=O)c1ccc(OCC(=O)Nc2ccc(F)cc2)cc1	-24.3%	2.0%	10.1%	23.8µM*	3.8%[11.4 µM]	2.6
Cc1c(C(=O)Nc2ccc(F)cc2F)oc2c1-c1nn(Cc3c(F)cccc3Cl)cc1CC2	-13.6%[59 µM]	28.2%	-1.2%	.	-7.9%	.
O=C(C1CCCN(Cc2cc(Br)ccc2O)C1)N1CCCCC1 (stereo not drawn)	25.1µM*	-7.4%	50.1µM*	2.8%	7.94µM*	12.4
CC(C)[C@H](N)C(=O)N[C@H]1CCC2C3CC=C4C[C@@H](O)CC[C@]4(C)C3CC[C@@]21C (stereo partly drawn)	.	.	.	-10.2%	.	-2.1
CC(=O)c1ccccc1OC(=O)COc1ccc([N+](=O)[O-])cc1	.	34.2%	-0.1%	21.2µM*	-10.3%	1.4
C#CCOCCOCCOCCNc1nc(N2CCN(C(=O)[C@H](Cc3ccc(O)cc3)n3cc([C@@H](N)CC(C)C)nn3)CC2)nc(N2CCN(C(=O)[C@H](Cc3cc4ccccc4[nH]3)n3cc([C@@H](N)CC(C)C)nn3)CC2)n1	4.8%[12.7 µM]	-9.6%	25.1µM*	1.4%	10µM*	?
CS(=O)(=O)c1ccc(Nc2nc(C(N)c3ccccc3Cl)cs2)cc1 (stereo not drawn)	.	.	.	-15.5%	.	3.1
Cc1ccc(O)c(N=NC2=C(O)CC(C)(C)CC2=O)c1	?	-32.8%	31.6µM*	6.2%	56.2µM*	-22.2
CCN(CC)S(=O)(=O)c1ccc2oc(Nc3ccccc3)nc2c1	31.6µM*	-22.6%	-24.2%	-20.9%	?	-9.5
CC(N)=NCCCC[C@@H](N)C(=O)O	10µM*!	.	.	.	.	.
Nc1c(C(=O)c2cccs2)oc2ccccc12	27.5%	21.7%	10.8%	-1.2%	-18.7%	.
CNC(=S)NNC(=O)c1cn(C)nc1C	39.8µM*	54.3%	-7.8%	-19.0%	-10.5%	-2.1
COCCNC(=O)C(c1ccco1)N(C(=O)Cn1nnc2ccccc21)c1cc(C)ccc1C (stereo not drawn)	-16.7%	-10.9%	0.5%	3.36µM*	-21.4%[11.4 µM]	-21.8
CN(C(=O)c1nc(-c2cccc(F)c2)n2c1CCCCC2)c1ccccc1F	8.7%[59 µM]	52.5%	1.0%	.	-27.1%	.
C[C@H](NC(=O)Cc1ccccc1)C(=O)N1CCC2(CC1)NCCc1[nH]cnc12	.	9.6%	-14.8%	26.7µM*	-26.0%	2.1
CCCOC(=O)CSC1=C(C#N)C(c2ccccc2OCC)C(C#N)C(=O)N1 (stereo not drawn)	?	?	50.1µM*	-8.8%	-31.5%	-2.4
Cc1c(N2C(=O)/C(=C3\C(=O)N(CC(=O)O)c4ccccc43)SC2=S)c(=O)n(-c2ccccc2)n1C	.	5.5%	79.4µM*	?	-20.4%	-4.2
CC(=O)Nc1ccc(-n2cc3c(c2-c2ccc(C)cc2)c(=O)n(C)c(=O)n3C)cc1	?	-10.0%	?	.	-34.7%	.
Cc1ccc(CNC(=O)CN2CCN(Cc3ccc(F)cc3)C2=O)cc1	-7.4%[59 µM]	13.5%	-1.1%	.	-14.7%	.
SMILES	G9a inh	HP1b chromo inh	BAZ2B block	PLK1 PBD inh	JMJD2A Tudor inh	PI5P4Ka inh
CC(C)(C)c1ccc(-n2ncc3c2CCCC3NC(=O)CN2CCCC2=O)cc1 (stereo not drawn)	3.7%	20.1%	-2.8%	0.3%	-4.2%	-3.0
Cn1c(Cc2cccc3ccccc23)nnc1SCc1ccc([N+](=O)[O-])cc1	10µM*	-8.4%	-39.0%	-10.3%	?	-11.0
O=C(Nc1ccc(Cl)cc1Cl)c1ccc2c(c1)OCCO2	15.6%[59 µM]	35.1%	15.9%	3.0%	29.4%	17.7
COc1ccc(-c2csc3ncnc(N4CCN(c5ccccc5OC)CC4)c23)cc1	44.7µM*	?	-35.2%	-10.9%	?	-6.7
COc1ccc(CCNC(=O)c2c[nH]c3ccc(F)cc3c2=O)cc1OC	?	43.9%	-8.1%	-4.1%	-15.1%	-0.5
CC(=O)N1CCCc2cc(S(=O)(=O)N3CCCC(C(=O)N4CCN(c5cc(C)ccc5C)CC4)C3)ccc21 (stereo not drawn)	1.6%	19.4%	-30.6%[57.1 µM]	3.2%	3.98µM*	4.9
C=CCOc1c(Br)cc(CNc2ccc3[nH]c(=O)[nH]c3c2)cc1OCC	.	1.0%	-18.9%	-5.9%	-22.8%	3.9
COc1ccc(S(=O)(=O)NNC(=O)c2csc(-n3nc(C)cc3C(F)(F)F)n2)cc1OC	35.5µM*	12.0%	?	-5.3%	-8.2%	-0.9
O=C(CN1C(=O)NC2(CCCC2)C1=O)Nc1cccc(Cl)c1	5.2%	26.0%	5.1%	-5.6%	-5.4%	-3.9
Cc1cccc(N2C(=O)c3cccc4c(N(C)CCO)ccc(c34)C2=O)c1	1.7%[59 µM]	59.6%	.	10.6µM*	20.1%	.
CCn1nc(-c2ccccc2C)nc2c(=O)n(C)c(=O)nc1-2	.	16.6%[57 µM]	.	.	-13.8%[57.1 µM]	.
COc1ccccc1-c1csc(C(C)(O)c2cccc(F)c2)n1 (stereo not drawn)	.	.	.	-5.6%	.	19.4
O=C(COC(=O)CSc1cc(Cl)ccc1Cl)NCc1ccc2c(c1)OCO2	17.0%[59 µM]	-7.2%	1.3%	26.7µM*	-29.6%	-3.1
COc1cc(CN2CCN(S(=O)(=O)c3ccccc3)CC2)cc(OC)c1OC	28.2µM*	?	?	-4.3%	20µM*	0.1
O=C(/C=C/c1ccc2c(c1)OCO2)Nc1c(C(=O)O)[nH]c2ccccc12	11.2µM*	-16.4%	?	-12.5%	?	?
CC1(C)Cc2c(c(N3CCOCC3)nc3sc4c(NCc5ccccc5)nnnc4c23)CS1	-46.2%[59 µM]	1.6%	-22.3%	-5.9%	-9.9%	.
O=C(Nc1nc2ccsc2c(=O)s1)c1ccco1	39.8µM*	?	?	-20.0%	35.5µM*	0.0
CCCN(CCC)C(=O)Cn1nnc2sc(-c3ccccc3)cc2c1=O	12.6µM*	-3.8%	?	.	-29.2%	.
COc1ccc(N2CCN(C(=O)c3ccc(CS(=O)c4cccc(C)c4)o3)CC2)cc1 (stereo not drawn)	56.2µM*	22.4%	?	-13.0%	-21.6%	1.0
